In ChEMBL document CHEMBL1157539, “Thousands of chemical starting points for antimalarial lead identification” (Nature, 2010):

Tested on: HepG2
Assay: GSK_TCMDC: Percent inhibition of human HepG2 cell line. Test compounds present at 10uM.
Format: functional

Compound | Inhibition
CC(C)=CCc1c(-c2ccc(O)cc2O)oc2c3c(cc(O)c2c1=O)OC(C)(C)C=C3 [MORUSIN] | 1%
Cc1cccc2nc(-c3ccc(-c4cccc(CN5CCCC(N)C5)c4)s3)[nH]c12.O=C(O)C(F)(F)F (stereo not drawn) | 17%
CNC(=O)/C=C/c1cc(NC(=O)Nc2cc(C)nc3c(F)cccc23)ccc1OC | 0%
CN(C)c1ccc(-c2csc(C(=O)NC3CCCCN(CCC(C)(C)C)C3)c2)cc1.O=C(O)C(F)(F)F (stereo not drawn) | 10%
c1ccc2cc3c(Nc4ccc(N5CCCCCC5)cc4)ccnc3cc2c1 | 10%
CN1CCc2cc(NS(=O)(=O)c3ccc(-c4ccc(Cl)s4)cc3)c(N3CCCCC3)cc2CC1.Cl | 14%
O=C(NCc1cccc2ccccc12)c1ccc(CNC2CCN(Cc3ccccc3)CC2)cc1.O=C(O)C(F)(F)F | 15%
CC(C)c1ccc(CN2CCC(CNC(=O)c3cc(-c4cccc(Cl)c4)cs3)C2)cc1.O=C(O)C(F)(F)F (stereo not drawn) | 42%
